# Assay outcomes deposited in PubChem BioAssay by ICCB-Longwood Screening Facility, Harvard Medical School.
# This is a sample that favours compounds with a hit; in the whole collection about 0.52% have one here.
# Sa growth 42C: inhibitors of Staphylococcus aureus growth at 42 °C; S. aureus RN4220 growth, OD600, 20 h; stronger effect = lower value; relative growth, % (concentration not given with the values); AID 720641; hit rate 0.53% among 170,000;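 active means relative growth at most 50% at the other temperature and 20+ points below 30 °C, or under 10% at both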
# S aureus helic: S. aureus DNA helicase inhibition. purified S. aureus helicase, fluorescence unwinding assay. hit rate 0.05% among 120,000. inhibition, % (test concentration not listed); in the data active means inhibition above about 25%, passing the limit was not always enough;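 further: 0% = mean of negative control wells and 100% = mean of positive control wells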
# The depositor's hits bear a star; . = not tested or not shown; ! = a repeat was not active.
SMILES,Sa growth 42C,S aureus helic
O=C(O)Cn1ncc2c3ccccc3n(Cc3ccc(Cl)cc3)c2c1=O,79.9,-26.0
CCS(=O)(=O)c1ncc(Cl)c(C(=O)N(Cc2ccccc2)c2ccc(OC)cc2)n1,5.0*,.
CCn1cc(C(=O)NCC(C)C)c(=O)c2cc(F)c(N3CCN(C(=O)c4ccco4)CC3)cc21,113.2,3.0
CCOC(=O)c1[nH]c(COC(=O)c2ccc(Cl)c(S(=O)(=O)N3CCOCC3)c2)c(C(=O)OCC)c1C,105.0,1.0
O=C(O)C1CCN(c2nccs2)CC1,100.8,7.0
OCCN(Cc1ccccc1)Cc1ccccc1C(F)(F)F,111.1,-13.0
CC1CCN(CN2C(=O)c3ccccc3C2=O)CC1,110.3,-8.0
CC(C)c1ccc(NC(=O)C2CC(=O)N(c3ccccc3)C(=S)S2)cc1 (centres undefined),100.0,0.0
Cc1nc2ccccc2n1CCc1nc2c3ccccc3nc(=S)n2[nH]1,106.0,-6.0
O=C(CSc1ccc(S(=O)(=O)N2CCN(Cc3ccccc3)CC2)cn1)NC(=O)NC1CCCC1,99.7,4.0
CC1CN(C(=O)C(C)N2CCc3ccccc3C2)CC(C)O1 (centres undefined),106.6,-15.0
O=c1c2ccccc2[nH]c(=S)n1CCS,128.1,-15.0
CSc1nnc(COc2cccc(C)c2)n1C,126.7,5.0
Nc1ccn([C@@H]2O[C@H](CO)[C@@H](O)C2(F)F)c(=O)n1,0.3*,.
C/C(=N\OC(=O)c1ccccc1)c1cc(-c2ccccc2)no1,100.9,3.0
CC(C)(C)c1ccc(Cn2c(=N)n(CC(=O)c3ccco3)c3ccccc32)cc1,-0.6*,-42.0
FC(F)(F)c1cccc2c1[nH]c1nc3ccccc3nc12,105.9,1.0
O=c1[nH]c(=O)n(C2CCCO2)cc1F (centres undefined),6.6*!,-14.0
O=C(Nc1cccc(C(F)(F)F)c1)c1ccc2snnc2c1,98.6,.
Cn1nnnc1SCCC(=O)Nc1ccccc1,92.0,2.0
Cc1cccc(NC(=O)c2ncoc2-c2ccccc2Cl)c1C#N,102.4,-1.0
O=C(NCCSc1nnnn1-c1ccccc1)C(c1ccccc1)c1ccccc1,103.8,-4.0
O=C1NC(=S)S/C1=C\C=C\c1ccccc1,6.9*,10.0
O=C(/C=C/C(=O)c1ccccc1)c1ccccc1,-0.4*,32.0
COc1ccc(SCC(=O)O)cc1,118.2,-1.0
SMILES,Sa growth 42C,S aureus helic
O=C(Nc1ncc(Cc2ccccc2Cl)s1)c1ccco1,.,-8.0
CCC1(c2cccc(OC(=O)Nc3ccc(OC(F)(F)F)cc3)c2)CCCCN(C)C1=O (centres undefined),4.2*,.
CCc1ccc(S(=O)(=O)/N=C2/C=C(Nc3ccccc3)C(=O)c3ccccc32)cc1,82.6,9.0
Cc1cc(C)cc(C(=O)NCC(c2ccc(N(C)C)cc2)N2CCCC2)c1 (centres undefined),89.2,.
CC(=O)Nc1ccc(S(=O)(=O)Nc2ccc([N+](=O)[O-])cc2)cc1,77.0,.
O=C(Nc1ccccc1)C(O)C(O)C(O)CO (centres undefined),114.8,.
CC1(C)S[C@@H]2[C@H](NC(=O)C(C(=O)O)c3ccccc3)C(=O)N2[C@H]1C(=O)O (some centres undefined),0.0*,.
COc1ccccc1C(CC(=O)N1CCCC1)c1ccc2c(c1)OCO2 (centres undefined),92.3,1.0
Cc1ccc(-c2ccc(O)cc2)cc1,46.9*,-12.0
CC(CCc1ccccc1)NC(=O)COc1ccc(-c2nnco2)cc1 (centres undefined),93.9,0.0
CCCCCCSc1n[nH]c(=O)[nH]c1=O,98.5,-4.0
CC(O)c1nc2ccccc2n1Cc1ccc(Cl)cc1Cl (centres undefined),99.0,22.0
Sc1nc2c(Cl)c(Cl)c(Cl)cc2o1,-0.8*,22.0
CO[C@@]1(NC(=O)C(C(=O)O)c2ccc(O)cc2)C(=O)N2C(C(=O)O)=C(CSc3nnnn3C)CO[C@@H]21 (some centres undefined),87.7,.
CC1=CC(=O)C(C(=O)/C=C/c2ccc(N3CCCCC3)cc2)C(=O)O1 (centres undefined),83.8,-225.0
CCOC(=O)c1c(-c2ccccc2)csc1N,102.5,-12.0
Cn1nnnc1SCC1=C(C(=O)O)N2C(=O)C(NC(=O)C(O)c3ccccc3)C2SC1 (centres undefined),-0.5*,.
N=c1c2c(-c3ccccc3)c(-c3ccccc3)n(Cc3ccco3)c2ncn1CCCN1CCOCC1,88.6,13.0
C=CCn1c(=N)n(CC(=O)c2ccc(-c3ccccc3)cc2)c2ccccc21,5.3*,13.0
O=C(N[C@H](CO)[C@H](O)c1ccc([N+](=O)[O-])cc1)C(Cl)Cl,-0.1*,.
COc1ccc(C(=O)NCC(c2ccc3c(c2)OCO3)N2CCOCC2)cc1 (centres undefined),85.0,.
C=CCNC(=O)Nc1ccc(F)c(Cl)c1,104.5,25.0
COc1cccc(C(c2cc3c(cc2O)OCO3)N2CCCC2)c1O (centres undefined),1.2*,1.0
Cc1ccc(C)n1-c1ccc(SCC(=O)O)cc1,89.0,42.0*
Cc1ccc(S(=O)(=O)n2ncc3c2CCN(C(=O)OC(C)(C)C)C3)cc1,83.5,26.0
